Data from the supplement of paper PMC13380429.

Tested on: Vero E6 infected with SARS-CoV-2
Assay: inhibition of SARS-CoV-2 cytopathic effect; higher = more antiviral protection, active = above 15
Settings: 48 h

Measured: inhibition of SARS-CoV-2 cytopathic effect

COc1ccccc1OC(=O)C(C)c1ccc(CC(C)C)cc1 (stereo not given) [metoxibutropate]
inactive: 1 nM -3.38% | 8.33 nM -2.87% | 100 nM -1.26% | 833.33 nM -1.98% | 10000 nM -3.16%

Nc1ccccc1NC(=O)c1ccc(CNc2nccc(-c3cccnc3)n2)cc1 [mocetinostat]
inactive: 1 nM 0.57% | 8.33 nM -0.45% | 100 nM -0.53% | 833.33 nM 1.7% | 10000 nM -0.45%

CN(C/C=C/C#CC(C)(C)C)Cc1cccc2ccccc12 [terbinafine]
inactive: 1 nM 5.77% | 8.33 nM 2.3% | 100 nM 8.59% | 833.33 nM 6.27% | 10000 nM 8.15%

O[C@@H](CN1CCC(Cc2ccc(F)cc2)CC1)c1ccc(Cl)cc1 (racemic) [eliprodil]
inactive: 1 nM 0.81% | 8.33 nM 0.95% | 100 nM 0.19% | 833.33 nM 2.59% | 10000 nM -0.42%

CC#CCOC(=O)c1c(C)nc2sc3c(c2c1N)CCC(O)C3 (stereo not given)
inactive: 1 nM 1.8% | 8.33 nM 0.47% | 100 nM 3.12% | 833.33 nM -0.32% | 10000 nM 0.73%

O=C1N=C2SCCN2C(=O)C1Cc1ccc(Cl)cc1 (stereo not given) [nuclomedone]
inactive: 1 nM -1.33% | 8.33 nM -3.69% | 100 nM 0.26% | 833.33 nM 0.58% | 10000 nM -2.17%

CC(C)(C)c1ccc(-c2nc3ccccc3[nH]2)cc1
inactive: 1 nM -0.43% | 8.33 nM -0.22% | 100 nM 1.49% | 833.33 nM 3.96% | 10000 nM 4.75%

O=NN(CCCl)C(=O)NC1CCCCC1 [lomustine]
inactive: 1 nM -1.8% | 8.33 nM 1.26% | 100 nM 1.76% | 833.33 nM 2.26% | 10000 nM -0.14%

C[C@@H]1CC[C@@]2(NC1)O[C@H]1C[C@H]3[C@@H]4CC=C5C[C@@H](O[C@@H]6O[C@H](CO)[C@@H](O[C@@H]7O[C@@H](C)[C@H](O)[C@@H](O)[C@H]7O)[C@H](O)[C@H]6O[C@@H]6O[C@@H](C)[C@H](O)[C@@H](O)[C@H]6O)CC[C@]5(C)[C@H]4CC[C@]3(C)[C@H]1[C@@H]2C [solamargine]
inactive: 1 nM -1.13% | 8.33 nM -0.16% | 100 nM 0.07% | 833.33 nM -3.82% | 10000 nM -15.1%

CC(C)(Oc1ccc(Cl)cc1)C(=O)O [clofibric-acid]
inactive: 1 nM 0.55% | 8.33 nM 2.02% | 100 nM 0.3% | 833.33 nM 2.45% | 10000 nM 2.22%

Cc1ccc(/C=C2/C(=O)C3(C)CCC2C3(C)C)cc1 (stereo not given) [3-(4-methylbenzylidene)camphor]
inactive: 1 nM 0.22% | 8.33 nM 0.95% | 100 nM 2.26% | 833.33 nM 0.01% | 10000 nM 0.05%

Cc1ccc(F)cc1C(=O)Nc1ccc(C(=O)N2Cc3cccn3Cc3ccccc32)c(Cl)c1 [lixivaptan]
inactive: 1 nM -2.22% | 8.33 nM 2.67% | 100 nM 2% | 833.33 nM 1.18% | 10000 nM -0.31%

CCS(=O)(=O)N(C)[C@H]1c2cc(C#N)ccc2OC(C)(C)[C@@H]1O [chromanol-293B-(-)-[3R,4S]]
inactive: 1 nM 0.15% | 8.33 nM -2.19% | 100 nM 0.8% | 833.33 nM 1.12% | 10000 nM -1.64%

CN1CC[C@H](c2c(O)cc(O)c3c(=O)cc(-c4ccccc4Cl)oc23)[C@H](O)C1 [alvocidib]
inactive: 1 nM 2.38% | 8.33 nM 1.53% | 100 nM 7.55% | 833.33 nM -19.4% | 10000 nM -9.43%

CC(C)c1nc(CN(C)C(=O)N[C@H](C(=O)N[C@@H](Cc2ccccc2)C[C@H](O)[C@H](Cc2ccccc2)NC(=O)OCc2cncs2)C(C)C)cs1 [Ritonavir]
inactive: 1 nM 0.39% | 8.33 nM 1.47% | 100 nM 0.46% | 833.33 nM 1.28% | 10000 nM -1.6%

O=C(CCCCCN1C(=O)c2cccc3cccc(c23)C1=O)NO [scriptaid]
inactive: 1 nM 4.82% | 8.33 nM 3.4% | 100 nM -3.14% | 833.33 nM -13.6% | 10000 nM -24.8%

COc1ccc(Br)cc1S(=O)(=O)NC(=O)/C=C/c1ccccc1Cc1ccc2ccccc2c1
inactive: 1 nM 1.22% | 8.33 nM 1.19% | 100 nM 1.93% | 833.33 nM 3.35% | 10000 nM -0.51%

C[C@]12CC[C@@H]3c4ccc(O)cc4CC[C@H]3[C@@H]1C[C@@H](O)[C@@H]2O [estriol]
inactive: 1 nM 2.04% | 8.33 nM 1.38% | 100 nM -1.95% | 833.33 nM -1.63% | 10000 nM -0.19%

O=C(O)CC1CC(c2ccccc2)=NO1 (stereo not given)
inactive: 1 nM -0.73% | 8.33 nM 0.07% | 100 nM -0.78% | 833.33 nM 2.86% | 10000 nM 0.36%

Oc1cc(O)c2c(c1)O[C@H](c1ccc(O)c(O)c1)[C@@H](O)C2 [cianidanol]
inactive: 1 nM -1.29% | 8.33 nM 0.71% | 100 nM -1.15% | 833.33 nM -0.95% | 10000 nM -2.3%

COc1ccnc(C[S+]([O-])c2nc3cc(OC(F)F)ccc3[nH]2)c1OC (stereo not given) [pantoprazole]
inactive: 1 nM -1.17% | 8.33 nM -2.35% | 100 nM -4.09% | 833.33 nM 0.78% | 10000 nM 0.79%

CCc1cc(-c2[nH]nc(C)c2-c2ccc3c(c2)OCCO3)c(O)cc1O
inactive: 1 nM -2.8% | 8.33 nM -1.99% | 100 nM -0.23% | 833.33 nM -1.82% | 10000 nM -2.59%

COc1cc(OC)c(NC(=O)Nc2cc(C)on2)cc1Cl
inactive: 1 nM 2.33% | 8.33 nM 0.81% | 100 nM 1.57% | 833.33 nM 4.04% | 10000 nM 2.62%

CC(C)NCC(O)c1ccc2ccccc2c1 (stereo not given) [pronethalol]
inactive: 1 nM 0.73% | 8.33 nM 1% | 100 nM -0.07% | 833.33 nM 0.3% | 10000 nM -1.64%

CCN(CC)CCOc1ccc(Cc2ccccc2)cc1
inactive: 1 nM -2.21% | 8.33 nM -0.5% | 100 nM -4.41% | 833.33 nM 0.19% | 10000 nM -0.76%

Cc1nccn1CC1CCc2c(c3ccccc3n2C)C1=O (stereo not given) [ondansetron]
inactive: 1 nM 3.14% | 8.33 nM 0.05% | 100 nM -1.38% | 833.33 nM -1.32% | 10000 nM 3.44%

COc1cc(NC(=O)c2ccc(-c3ccc(Cl)cc3)o2)cc(OC)c1
inactive: 1 nM 1.92% | 8.33 nM 0.3% | 100 nM 0.76% | 833.33 nM 0.19% | 10000 nM 0.71%

CCCC(=O)O [sodium-butyrate]
inactive: 1 nM -1.28% | 8.33 nM -0.1% | 100 nM 1.57% | 833.33 nM -0.53% | 10000 nM 0.24%

CCc1cc2c(cc1N1CCC(N3CCOCC3)CC1)C(C)(C)c1[nH]c3cc(C#N)ccc3c1C2=O [alectinib]
inactive: 1 nM 0.52% | 8.33 nM 1.4% | 100 nM -0.38% | 833.33 nM -1.14% | 10000 nM 0.15%

CCCCCC(C)N (stereo not given) [tuaminoheptane]
inactive: 1 nM 1.21% | 8.33 nM 1.95% | 100 nM 0.51% | 833.33 nM 3.02% | 10000 nM 1.11%

C=CC1=C(C)C2=CC3=NC(=C(CC(=O)O)C4=NC(=C(C)C4=C(O)O)C=c4[nH]c(c(C)c4CC)=CC1=N2)C(CCC(=O)O)C3C (stereo not given) [chlorophyllin]
inactive: 1 nM -0.57% | 8.33 nM -1.3% | 100 nM -0.92% | 833.33 nM -4.38% | 10000 nM -10.6%

COc1ccc(NC(=O)c2ccc(-c3ccc(-c4noc(C)n4)cc3C)cc2)cc1N1CCN(C)CC1
inactive: 1 nM 4.92% | 8.33 nM 6.46% | 100 nM 0.49% | 833.33 nM -1.73%
active: 10000 nM 36.7%

C[C@H](Cn1cnc2c(N)ncnc21)OCP(=O)(O)O [tenofovir]
inactive: 1 nM -0.47% | 8.33 nM -2.44% | 100 nM -1.27% | 833.33 nM 0.5% | 10000 nM 0.69%

Cc1cccc(C)c1NC(=O)C[N+](C)(C)C
inactive: 1 nM -1.32% | 8.33 nM 0.36% | 100 nM 0.02% | 833.33 nM -0.1% | 10000 nM 0.5%

O=Nc1ccc(O)c2ncccc12
inactive: 1 nM 3.04% | 8.33 nM -4.1% | 100 nM 1.42% | 833.33 nM 13.5%
active: 10000 nM 19.6%

Cn1c(=O)c2c(ncn2C)n(C)c1=O [caffeine]
inactive: 1 nM -0.58% | 8.33 nM 1.54% | 100 nM -0.63% | 833.33 nM 2.87% | 10000 nM 3.35%

Cn1c(NCCN(CCO)CCCc2ccc([N+](=O)[O-])cc2)cc(=O)n(C)c1=O [nifekalant]
inactive: 1 nM -1.86% | 8.33 nM 0% | 100 nM -1.76% | 833.33 nM -0.02% | 10000 nM -1.25%

NC(=O)CN1CCCC1=O [piracetam]
inactive: 1 nM 0.23% | 8.33 nM -1.52% | 100 nM 3.28% | 833.33 nM -1.35% | 10000 nM -0.57%

Cc1ccc(S(=O)(=O)NC2c3ccccc3Oc3ccccc32)cc1
inactive: 1 nM -5.59% | 8.33 nM -2.13% | 100 nM -2.17% | 833.33 nM -6.38% | 10000 nM -2.38%

C[C@@H](CN1CCC(Cc2ccccc2)CC1)[C@@H](O)c1ccc(O)cc1
inactive: 1 nM -1.15% | 8.33 nM -0.92% | 100 nM -0.78% | 833.33 nM -2.61% | 10000 nM -5.49%
